# Assay results as given in PubChem BioAssay (NCATS).
# Records with an inconclusive call do not appear. Active and inactive are the calls of the source. Unless noted, calls come from the whole dose curve.
# Legend:
# [1] = Confirmatory qHTS for VERO E6 Cytotoxicity Assay: Counterscreen for SARS-CoV-2 CPE Assay (AID 1508605); note: nearly all actives have a fitted effect of over 60% in size; note: potency is the fitted concentration of half-maximal effect
# [2] = Confirmatory qHTS for activators (rescue) of SARS-CoV-2 Cytopathic Effect (CPE) (AID 1508606); note: nearly all actives have a fitted effect of over 70% in size; note: potency is the fitted concentration of half-maximal effect
# [3] = Cytotoxicity counterscreen for inhibitors of SARS-CoV-2 cell entry (AID 1645845); details: outcome: dose series up to 57.1 µM unless noted; note: potency is the fitted concentration of half-maximal effect; nearly all actives have a fitted effect of over 50% in size
# In short: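 After a 15 min room-temperature ATPLite 1step step, luminescence reflected ATP remaining in HEK293-ACE2 cells exposed to compound for 1 h plus 48 h at 37 C, with percent activity set by cell and no-cell controls.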
# [4] = Primary qHTS to identify inhibitors of SARS-CoV-2 cell entry (AID 1645846); details: SARS-CoV-2 pseudovirus cell entry assay, luminescence; activity change, negative = inhibition: at 57.1 µM (top of the series) unless noted; note: potency is the fitted concentration of half-maximal effect; nearly all actives have a fitted effect of over 45% in size
# In short: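 Luminescence readout (Bright-Glo luciferase) 48 h after pseudoparticle addition. HEK293-ACE2 cells, 1500/well; compound pre-incubation 1 h; Normalized to spike PP and bald PP.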
# [5] = target: Calcium and integrin-binding protein 1 (Homo sapiens) (UniProt Q99828); assay: Primary qHTS for Identification of Calcium Integrin Binding Protein 1 (CIB1) Competitor (AID 1508620; active = well fitted curve in the direction sought with a large enough effect; an effect the other way counts as inactive or inconclusive;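 note: GST tagged CIB1 binding a fluorescein labelled alphaIIb integrin peptide tracer; top concentration of the series differs between compounds; % is set by controls: 0 for no effect and ±100 for the full control effect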)
# Sequence of Calcium and integrin-binding protein 1 (Homo sapiens) (Q99828 whole entry, looked up): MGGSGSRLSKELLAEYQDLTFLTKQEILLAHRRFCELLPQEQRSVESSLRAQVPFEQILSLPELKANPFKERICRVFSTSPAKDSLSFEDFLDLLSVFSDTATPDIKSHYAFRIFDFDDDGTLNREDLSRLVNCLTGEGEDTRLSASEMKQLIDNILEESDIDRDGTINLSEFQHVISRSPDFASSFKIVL
# In short: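 Fluorescence polarization competition: CIB1-GST (1 uM final) preincubated with compound 15 min at room temperature, then FITC-labeled alphaIIb peptide (100 nM final) added for another 15 min. Polarization read at Ex 480/Em 540.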
# [6] = Confirmatory qHTS to identify inhibitors of SARS-CoV-2 cell entry (AID 1645844); note: potency is the fitted concentration of half-maximal effect; nearly all actives have a fitted effect of over 45% in size
# In short: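 Using stable human ACE2 Expi293F cells, compounds preincubated 1 hr before spike pseudoparticle infection; luciferase signal after 48 hr at 37C, 5% CO2, normalised to spike PP and no-fusion-protein PP wells.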
# [7] = VSVG counterscreen qHTS to identify inhibitors of SARS-CoV-2 cell entry (AID 1645847); note: potency is the fitted concentration of half-maximal effect; nearly all actives have a fitted effect of over 65% in size
# In short: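 HEK293-ACE2 cells (Expi293F stably expressing human ACE2) were pretreated with compound for 1 h at 37 °C, then infected with MLV-based VSV-G pseudotyped particles for 48 h. Luciferase luminescence was normalized to VSV-G PP and bald PP wells.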
# [8] = NCATS anti-infectives library activity on HEK293 viability as a counter-qHTS vs the C. elegans viability qHTS (AID 1745854; active = well fitted curve in the direction sought with a large enough effect; an effect the other way counts as inactive or inconclusive; note: potency is the fitted concentration of half-maximal effect)
# In short: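 Cytotoxicity counter-screen to a worm viability qHTS: CellTiter-Glo luminescence read 10 min after reagent addition. Compounds (final up to 41.7 uM, a 1:5 dilution series) incubated 24 hr at 37C with 1,500 HEK293 cells per well; digitonin control.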
# [9] = NCATS anti-infectives library activity on the primary C. elegans qHTS viability assay (AID 1745855); note: potency is the fitted concentration of half-maximal effect
# In short: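 GFP read-out by 488 nm laser cytometry at day 0, 3 and 7, gated on object perimeter, area and peak intensity, scored viability of PE254-GFP-FLuc worms exposed to compound in S medium with bacterial capsules at 21 °C.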
# [10] = system: HIV-1 nucleocapsid protein NCp7 (binding to TG oligonucleotide); assay: HIV Nucleocapsid (AID 346; call rule not given here;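 note: potency is the fitted concentration of half-maximal effect; potency is for inhibitors that block NC binding and lower polarization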); details: HIV-1 NC / fluorescein-TGTGTGTG probe, fluorescence polarization
# In short: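 HIV-1 NC (100 nM) binding to fluorescein-labelled ssDNA TG4xF (10 nM) in Hepes pH 7.5, 250mM NaCl, 1uM ZnCl2, TCEP and 2-mercaptoethanol; compounds pin-transferred, 1 hr room temperature, fluorescence polarization read on CCD imager.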
# [11] = target: Lysosomal acid glucosylceramidase (Homo sapiens) (UniProt P04062); assay: Glucocerebrosidase-p2 (AID 348; in the data active = potency below about 10 µM; note: potency is the fitted concentration of half-maximal effect); details: purified GBA, blue fluorogenic substrate, 40 min
# Sequence of Lysosomal acid glucosylceramidase (Homo sapiens) (P04062 whole entry, looked up): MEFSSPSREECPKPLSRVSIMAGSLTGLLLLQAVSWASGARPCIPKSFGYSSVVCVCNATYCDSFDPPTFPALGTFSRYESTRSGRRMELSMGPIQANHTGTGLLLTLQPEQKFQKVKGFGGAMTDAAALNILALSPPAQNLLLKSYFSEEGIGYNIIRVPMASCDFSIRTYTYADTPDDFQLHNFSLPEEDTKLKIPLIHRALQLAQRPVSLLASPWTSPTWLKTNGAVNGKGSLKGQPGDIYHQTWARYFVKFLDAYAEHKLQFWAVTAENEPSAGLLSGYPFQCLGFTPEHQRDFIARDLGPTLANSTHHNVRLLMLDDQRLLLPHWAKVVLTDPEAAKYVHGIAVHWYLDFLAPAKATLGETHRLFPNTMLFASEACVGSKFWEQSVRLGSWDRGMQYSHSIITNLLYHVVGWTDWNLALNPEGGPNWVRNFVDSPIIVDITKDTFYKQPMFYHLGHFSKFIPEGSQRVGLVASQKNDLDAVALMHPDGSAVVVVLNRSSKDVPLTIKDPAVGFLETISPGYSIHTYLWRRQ
# In short: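 Normal human glucocerebrosidase (0.2 nM) with blue fluorogenic substrate (80 uM final) in citrate/phosphate pH 5.9 with 10mM sodium taurocholate, 0.01% tween-20; 40 min RT, NaOH/glycine stop; fluorescence Ex 365/Em 440; AC50 from a titration from 0.6 nM upwards.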
# [12] = AP1 Signaling Pathway (AID 357; active = well fitted curve in either direction with a large enough effect, not every such curve was filed as active;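 note: ME-180 reporter cells stimulated with EGF at its EC50 level; % is set by controls: 0 for no effect and ±100 for the full control effect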)
# In short: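 Modulation of EGF-driven AP-1 transcription was assessed with a beta-lactamase reporter in ME-180 cells. Compound and EC50 EGF were co-incubated 5 hours at 37 °C before 2.5-hour CCF4 loading at room temperature and dual-emission reading.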
# [13] = target: Cytochrome P450 1A2 (Homo sapiens) (UniProt P05177); assay: p450-cyp1a2 (AID 410);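 note: -100% = full effect of reference inhibitor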
# Sequence of Cytochrome P450 1A2 (Homo sapiens) (P05177 whole entry, looked up): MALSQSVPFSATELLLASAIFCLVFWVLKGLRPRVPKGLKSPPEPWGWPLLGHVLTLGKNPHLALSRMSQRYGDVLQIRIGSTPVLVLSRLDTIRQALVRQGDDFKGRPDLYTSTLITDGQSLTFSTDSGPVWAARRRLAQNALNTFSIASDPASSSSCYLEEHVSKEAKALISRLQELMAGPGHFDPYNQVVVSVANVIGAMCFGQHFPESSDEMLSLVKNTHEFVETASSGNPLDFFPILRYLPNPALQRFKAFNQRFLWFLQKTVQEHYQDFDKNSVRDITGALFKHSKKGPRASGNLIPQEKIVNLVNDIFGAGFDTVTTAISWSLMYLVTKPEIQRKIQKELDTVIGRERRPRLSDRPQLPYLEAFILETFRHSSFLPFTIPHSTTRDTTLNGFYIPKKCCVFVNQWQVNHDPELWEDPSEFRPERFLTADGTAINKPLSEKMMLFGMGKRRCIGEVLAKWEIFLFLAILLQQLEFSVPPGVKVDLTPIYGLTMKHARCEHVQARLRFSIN
# In short: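 Luminescent demethylation readout: Luciferin-ME (100uM, equal to Km) turned over by 20nM CYP1A2 for 60 min at room temperature after NADPH regeneration addition, following 10 min compound preincubation. Normalization used 57 uM furafylline as full inhibition.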
# [14] = NFAT Signaling Pathway (AID 444; active = well fitted curve in either direction with a large enough effect, not every such curve was filed as active;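 note: carbachol stimulus at about its EC50 of 1 µM final; % is set by controls: 0 for no effect and ±100 for the full control effect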); details: Jurkat NFAT-bla M1, carbachol, beta-lactamase ratio, 5 h; at 7.69 µM (top of the series)
# In short: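 Jurkat cells carrying an NFAT-driven β-lactamase reporter and co-transfected muscarinic M1 receptor were treated with compound plus carbachol (1 uM final, an EC50 level) for 5 h at 37 °C. CCF4 loading followed for 1 h at RT; 460/530 nm ratio gave %activity.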
# [15] = Stat Signaling Pathway (AID 446; active = well fitted curve in either direction with a large enough effect, not every such curve was filed as active;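 note: ME-180 cervical cancer cells given 40 pM IL-6 alongside compound; SIE-controlled beta-lactamase reporter measured as 460/530 nm FRET emission ratio; % is set by controls: 0 for no effect and ±100 for the full control effect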)
# In short: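 FRET read-out (405 nm excitation, 460/530 nm emission) of a beta-lactamase reporter under a STAT-inducible element in ME-180 cervical carcinoma cells. Cells with compound receive 40 pM IL-6 for 5 h. Values are normalised to AC90 stimulation and AC90 JAK-inhibitor controls.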
# [16] = target: Glucocorticoid receptor (Homo sapiens) (UniProt P04150); assay: GR-EFC Redistribution (AID 451); details: CHO-K1 GR-EFC translocation, beta-gal luminescence, 2 h; note: potency is the fitted concentration of half-maximal effect
# Sequence of Glucocorticoid receptor (Homo sapiens) (P04150 whole entry, looked up, the tested form may be a part): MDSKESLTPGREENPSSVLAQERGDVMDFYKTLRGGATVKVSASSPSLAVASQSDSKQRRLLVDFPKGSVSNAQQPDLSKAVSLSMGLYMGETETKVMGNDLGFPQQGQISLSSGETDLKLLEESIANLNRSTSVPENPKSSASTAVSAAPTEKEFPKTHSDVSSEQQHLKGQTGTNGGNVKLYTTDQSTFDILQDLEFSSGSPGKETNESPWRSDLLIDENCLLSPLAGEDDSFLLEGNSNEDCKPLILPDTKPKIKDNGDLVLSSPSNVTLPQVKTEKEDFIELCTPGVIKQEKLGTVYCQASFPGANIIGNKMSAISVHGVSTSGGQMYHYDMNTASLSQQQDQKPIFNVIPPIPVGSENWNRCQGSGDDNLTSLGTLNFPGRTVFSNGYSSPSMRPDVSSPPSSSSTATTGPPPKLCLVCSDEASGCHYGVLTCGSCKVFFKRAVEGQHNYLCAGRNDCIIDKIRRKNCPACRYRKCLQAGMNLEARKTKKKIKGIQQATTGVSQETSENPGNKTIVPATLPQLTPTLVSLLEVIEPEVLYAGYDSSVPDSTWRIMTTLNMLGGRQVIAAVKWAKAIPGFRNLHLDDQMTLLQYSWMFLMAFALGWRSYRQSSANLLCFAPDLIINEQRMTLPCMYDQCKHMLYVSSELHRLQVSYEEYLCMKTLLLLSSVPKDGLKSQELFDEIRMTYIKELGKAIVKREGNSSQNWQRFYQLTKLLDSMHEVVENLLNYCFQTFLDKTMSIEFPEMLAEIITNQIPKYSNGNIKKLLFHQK
# In short: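 CHO-K1 cells stably expressing nuclear-localized β-gal enzyme acceptor and GR fused C-terminally to the enzyme donor fragment; ligand-driven nuclear translocation restores β-gal by complementation. Compounds titrated up to 46 uM final, 2 h at 37 °C; luminescence read.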
# [17] = target: Mitogen-activated protein kinase 10 (Mus musculus) (UniProt Q61831); assay: JNK3 AlphaScreen Assay (AID 530; active = well fitted curve in either direction with a large enough effect, not every such curve was filed as active)
# In short: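 Phosphorylation of biotinylated GST-cJun(1-79) at Ser73 is measured by AlphaScreen proximity luminescence. Enzyme is JNK3 in HepG2 lysates activated with interleukin-1beta and tumor necrosis factor alpha; ATP is 10 uM final.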
# [18] = target: 3',5'-cyclic-AMP phosphodiesterase 4B (Homo sapiens) (UniProt Q07343); assay: qHTS Assay for Inhibitors of PDE-IV (AID 607; active = well fitted activation curve with a large enough effect in the main read-out, with a control signal flat, not every such curve was filed as active; note: % of control where 0% means no effect)
# Sequence of 3',5'-cyclic-AMP phosphodiesterase 4B (Homo sapiens) (Q07343 whole entry, looked up): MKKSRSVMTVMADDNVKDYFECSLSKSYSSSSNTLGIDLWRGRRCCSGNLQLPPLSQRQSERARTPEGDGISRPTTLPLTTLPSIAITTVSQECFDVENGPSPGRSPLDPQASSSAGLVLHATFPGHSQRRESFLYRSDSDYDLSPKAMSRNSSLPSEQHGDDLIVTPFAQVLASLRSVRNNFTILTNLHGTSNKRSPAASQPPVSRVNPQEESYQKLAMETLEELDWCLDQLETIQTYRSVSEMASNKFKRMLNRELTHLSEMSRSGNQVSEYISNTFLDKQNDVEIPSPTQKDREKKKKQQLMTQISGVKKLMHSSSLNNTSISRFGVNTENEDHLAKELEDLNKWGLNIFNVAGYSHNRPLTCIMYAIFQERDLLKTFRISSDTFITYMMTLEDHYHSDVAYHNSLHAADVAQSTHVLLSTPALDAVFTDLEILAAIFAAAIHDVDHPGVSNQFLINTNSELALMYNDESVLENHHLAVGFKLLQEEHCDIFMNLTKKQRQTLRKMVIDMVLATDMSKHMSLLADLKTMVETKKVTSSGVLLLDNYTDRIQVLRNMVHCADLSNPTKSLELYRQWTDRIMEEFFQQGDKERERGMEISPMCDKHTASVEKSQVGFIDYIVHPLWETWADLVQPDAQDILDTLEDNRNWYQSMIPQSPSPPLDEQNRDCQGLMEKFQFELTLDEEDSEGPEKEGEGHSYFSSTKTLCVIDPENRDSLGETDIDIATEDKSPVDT
# In short: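 Cell-based read-out of cAMP via a modified cyclic nucleotide-gated channel and membrane potential dye (535/590 nm) in HEK293 cells expressing PDE4 endogenously. Compounds tested up to 22.9 uM final; 100 uM RO 20-1724 reference.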
# [19] = target: Cytochrome P450 3A4 (Homo sapiens) (UniProt P08684); assay: qHTS Assay for Activators of Cytochrome P450 3A4 (AID 885; active = well fitted curve in the direction sought with a large enough effect; an effect the other way counts as inactive or inconclusive; note: nearly all actives have a fitted effect of over 65% in size)
# Sequence of Cytochrome P450 3A4 (Homo sapiens) (P08684 whole entry, looked up): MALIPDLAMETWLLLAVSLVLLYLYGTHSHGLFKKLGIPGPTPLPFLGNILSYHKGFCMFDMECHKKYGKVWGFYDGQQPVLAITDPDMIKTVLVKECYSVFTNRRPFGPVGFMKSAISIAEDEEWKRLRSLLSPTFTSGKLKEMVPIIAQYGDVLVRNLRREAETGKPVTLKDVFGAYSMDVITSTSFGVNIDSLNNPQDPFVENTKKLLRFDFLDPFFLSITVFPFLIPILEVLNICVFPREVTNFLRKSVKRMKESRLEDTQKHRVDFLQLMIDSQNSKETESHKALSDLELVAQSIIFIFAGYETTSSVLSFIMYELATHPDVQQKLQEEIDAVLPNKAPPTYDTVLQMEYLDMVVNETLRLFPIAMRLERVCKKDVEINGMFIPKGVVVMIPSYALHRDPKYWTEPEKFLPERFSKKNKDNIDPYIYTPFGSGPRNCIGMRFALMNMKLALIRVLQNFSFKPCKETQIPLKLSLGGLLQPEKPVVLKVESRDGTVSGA
# In short: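 Luminescent readout of luciferin formed from 25 uM Luciferin-PPXE (KM level) by 20 nM CYP3A4 in 200 mM KPO4, with 60 min NADPH-driven reaction at room temperature after 10 min compound exposure. Ketoconazole (57 uM) defined 100% inhibition.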
# [20] = qHTS Assay for Lipid Storage Modulators (AID 1519); details: Drosophila S3 cells, BODIPY lipid droplet/cell ratio, laser cytometry, cells loaded with oleic acid; for activity change, negative = inhibition: at 57.5 µM (top of the series)
# In short: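 Cells seeded at 5,000 per well were treated with compounds over a concentration series and loaded with oleic acid (400 uM, as added). Lipid droplet fluorescence (488 nm excitation, 500-530 nm channel) was read by laser-scanning cytometry and normalized to 20 uM Triacsin C.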
# [21] = Cell Viability qHTS for small molecule stabilizers of the endoplasmic reticulum resident proteome (AID 1508629; active = well fitted curve in the direction sought with a large enough effect; an effect the other way counts as inactive or inconclusive); details: cell viability counter-screen, 100 nM thapsigargin for final 4 h
# [22] = Confirmatory qHTS for small molecule stabilizers of the endoplasmic reticulum resident proteome: Secreted ER Calcium Modulated Protein (SERCaMP) assay (AID 1508628; active = well fitted curve in the direction sought with a large enough effect; an effect the other way counts as inactive or inconclusive; note: potency is the fitted concentration of half-maximal effect; nearly all actives have a fitted effect of over 40% in size)
# In short: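 Reporter secretion upon ER calcium depletion (100 nM thapsigargin, 4 h, 37C) is measured as medium luminescence with coelenterazine, after 16 h compound pretreatment of SH-SY5Y-GLuc-SERCaMP cells; primary at three concentrations up to 38.3 uM, follow-up at 11 (up to 76.6 uM).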
# [23] = measured here: cell count channel max response
# [24] = measured here: lipid channel max response
structure (smiles),measurement,setting,value
CCCCCCCCC(=O)N[C@H](CN1CCCC1)[C@H](O)c1ccc2c(c1)OCCO2,Potency,[1],inactive
same,Potency,[2],8.91 µM (active)
COc1ccc2c(c1)CN(C(=O)CCN1CCC(Cc3ccccc3)CC1)CCS2,Potency,[1],inactive
same,Potency,[2],4.92 µM (active)
CCC(CC)COC(=O)[C@H](C)N[P@](=O)(OC[C@H]1O[C@@](C#N)(c2ccc3c(N)ncnn23)[C@H](O)[C@@H]1O)Oc1ccccc1,Potency,[1],inactive
same,Potency,[2],10 µM (active)
CN1CCN(c2ccc(C(=O)Nc3n[nH]c4ccc(Cc5cc(F)cc(F)c5)cc34)c(NC3CCOCC3)c2)CC1,Potency,[1],3.55 µM (active)
same,Potency,[2],inactive
same,Potency,[3],31.6 µM (active)
same,Potency,[4],28.2 µM (active)
CCN(CC)CCCS(=O)(=O)N[C@H](CCc1ccccc1)c1nc(Cc2ccc(Br)cc2)no1,Potency,[1],inactive
same,Potency,[2],11.2 µM (active)
O=C(O)c1ccc(O)c2ncc(N3CCCNCC3)cc12,outcome,[5],inactive
CC1=C(C(=O)Nc2nccs2)C(c2ccccc2Br)N=C(Nc2nc3ccccc3o2)N1 (centres undefined),outcome,[5],inactive
OC1CCC(Oc2cccc3cnc(Nc4ccc5nc[nH]c5c4)nc23)CC1 (centres undefined),Potency,[6],0.482 µM (active)
same,Potency,[7],0.341 µM (active)
COC(=O)[C@]1(C)CC[C@]2(C)CC[C@]3(C)C4=CC=C5C(=CC(=O)C(O)=C5C)[C@]4(C)CC[C@@]3(C)[C@@H]2C1,Potency,[8],1.12 µM (active)
same,Potency,[9],9.16 µM (active)
c1cc(CN2CCCC3(CCNCC3)C2)ccn1,Potency,[10],> 20 µM (inactive)
same,Potency,[11],> 11.4 µM (inactive)
same,outcome,[12],inactive
same,Potency,[13],inactive
same,"activity change, negative = inhibition",[14],-14.6% (inactive)
same,outcome,[15],inactive
same,Potency,[16],> 46 µM (inactive)
same,outcome,[17],inactive
same,Potency,[18],inactive
same,Potency,[19],inactive
same,"activity change, negative = inhibition",[20],4.72% (inactive)
same,max response,[20]; [23],11%
same,max response,[20]; [24],17.7%
same,max response,[21],27.2% (inactive)
CCOc1ccc(CCNC(=O)c2cc3cccnc3n2Cc2cccc(C)n2)cc1OCC,outcome,[5],inactive
c1cc(N2CCCC3(CCNCC3)C2)ccn1,outcome,[12],inactive
same,Potency,[13],inactive
same,outcome,[15],inactive
same,Potency,[16],> 46 µM (inactive)
same,outcome,[17],inactive
same,Potency,[18],inactive
same,Potency,[19],inactive
same,"activity change, negative = inhibition",[20],4.41% (inactive)
same,max response,[20]; [23],13.5%
same,max response,[20]; [24],21.3%
same,Potency,[22],14.1 µM (active)
